According to the supplement of paper PMC9262897, “Low-cost anti-mycobacterial drug discovery using engineered E. coli” (Nature Communications, 2022):
Counter-ions that a name gives are not always drawn. ± gives the standard deviation of the averaged measurements.

Key:
Assay in all cases: growth (OD600 after 10 h); higher = more growth (less inhibition)
[1] = test system: E. coli TESEC Alr+ wild-type control; details: compound 0.1 mM; raw OD600 reference: median of DMSO wells 0.241, cell-free background 0.041
Protocol: (§1)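 TESEC Mtb Alr E. coli, or the Alr+ wild-type control, in 384-well plates with Prestwick library compounds at 0.1 mM and 1% DMSO, across arabinose induction levels of 1E3 to 1E7 nM. Growth is read as OD600 after 10 h at 37 °C in triplicate biological replicates.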

E. coli TESEC Mtb Alr [2] = details: compound 0.1 mM
Protocol: as §1

E. coli TESEC Mtb Asd = details: compound 0.1 mM
Protocol: (§2)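 TESEC E. coli strains in which the native enzyme is deleted and replaced by arabinose-inducible Mtb Asd, DapB, CysH or TrpD, each grown in its selective medium. Strains were screened against the Prestwick library at 0.1 mM and 1% DMSO in 384-well format at low and high arabinose induction. Growth is read as OD600 after 10 h in triplicate.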

E. coli TESEC Mtb DapB = details: compound 0.1 mM
Protocol: as §2

[3] = test system: E. coli TESEC Alr+ wild-type control; details: compound 0.1 mM; raw OD600 reference: median of DMSO wells 0.49, cell-free background 0.052
Protocol: (§3)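 TESEC Mtb Alr E. coli (ΔaraC ΔtolC ΔentC Δalr ΔdadX, arabinose-inducible Mtb Alr) or the Alr+ wild-type control strain, grown in defined M9-fructose medium without D-alanine in 96-well plates with Prestwick library compounds at 0.1 mM and 1% DMSO. Low Alr induction is 0.1 µM arabinose and high induction is 10 mM arabinose.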

E. coli TESEC Mtb Alr [4] = details: compound 0.1 mM; remark: listed apart in the source
Protocol: as §3

[5] = arabinose 1000 nM, raw OD600 reference: median of DMSO wells 0.294, cell-free background 0.041
[6] = arabinose 10000 nM, raw OD600 reference: median of DMSO wells 0.264, cell-free background 0.041
[7] = arabinose 100000 nM, raw OD600 reference: median of DMSO wells 0.201, cell-free background 0.041
[8] = arabinose 1000000 nM, raw OD600 reference: median of DMSO wells 0.193, cell-free background 0.041
[9] = arabinose 10000000 nM, raw OD600 reference: median of DMSO wells 0.146, cell-free background 0.041
[10] = arabinose induction (level): High, raw OD600 reference: median of DMSO wells 0.331, cell-free background 0.041
[11] = arabinose induction (level): Low, raw OD600 reference: median of DMSO wells 0.417, cell-free background 0.041
[12] = arabinose induction (level): High, raw OD600 reference: median of DMSO wells […], cell-free background 0.041
[13] = arabinose induction (level): Low, raw OD600 reference: median of DMSO wells 0.227, cell-free background 0.041
[14] = arabinose 100 nM, raw OD600 reference: median of DMSO wells 0.413, cell-free background 0.052
[15] = arabinose 10000000 nM, raw OD600 reference: median of DMSO wells […], cell-free background 0.052

Compound | growth [1] | growth (E. coli TESEC Mtb Alr [2]; [5]) | growth (E. coli TESEC Mtb Alr [2]; [6]) | growth (E. coli TESEC Mtb Alr [2]; [7]) | growth (E. coli TESEC Mtb Alr [2]; [8]) | growth (E. coli TESEC Mtb Alr [2]; [9]) | growth (E. coli TESEC Mtb Asd; [10]) | growth (E. coli TESEC Mtb Asd; [11]) | growth (E. coli TESEC Mtb DapB; [12]) | growth (E. coli TESEC Mtb DapB; [13]) | growth [3] | growth (E. coli TESEC Mtb Alr [4]; [14]) | growth (E. coli TESEC Mtb Alr [4]; [15])
COc1ccc(CCN(C)CCCC(C#N)(c2ccc(OC)c(OC)c2)C(C)C)cc1OC (configuration not stated) [Verapamil hydrochloride] | 0.185 ± 0.0071 | 0.25 ± 0.0055 | 0.27 ± 0.0044 | 0.195 ± 0.0032 | 0.116 ± 0.0045 | 0.149 ± 0.0027 | 0.243 ± 0.048 | 0.346 ± 0.095 | 0.177 ± 0.017 | 0.248 ± 0.044 | 0.461 ± 0.022 | 0.409 ± 0.005 | 0.258 ± 0.014
CC1(C)S[C@@H]2[C@H](NC(=O)Cc3ccccc3)C(=O)N2[C@H]1C(=O)O [Benzylpenicillin sodium] | 0.237 ± 0.005 | 0.2824 ± 0.00081 | 0.282 ± 0.0074 | 0.172 ± 0.011 | 0.227 ± 0.017 | 0.132 ± 0.0078 | 0.331 ± 0.1 | 0.385 ± 0.06 | 0.204 ± 0.013 | 0.229 ± 0.017 | 0.533 ± 0.11 | 0.434 ± 0.0042 | 0.363 ± 0.0066
COc1cc(C(=O)NC2CCCNC2)cc(OC)c1OC (configuration not stated) [Troxipide] | 0.225 ± 0.0045 | 0.286 ± 0.012 | 0.255 ± 0.0049 | 0.205 ± 0.016 | 0.191 ± 0.02 | 0.134 ± 0.0027 | 0.353 ± 0.075 | 0.427 ± 0.057 | 0.19 ± 0.012 | 0.216 ± 0.0046 | 0.504 ± 0.1 | 0.402 ± 0.014 | 0.359 ± 0.038
O=C(c1ccccc1)c1ccc2n1CCC2C(=O)O (configuration not stated) [Ketorolac tromethamine] | 0.222 ± 0.0085 | 0.262 ± 0.015 | 0.253 ± 0.013 | 0.181 ± 0.01 | 0.195 ± 0.0049 | 0.137 ± 0.0035 | 0.381 ± 0.035 | 0.331 ± 0.036 | 0.194 ± 0.02 | 0.216 ± 0.049 | 0.531 ± 0.076 | 0.384 ± 0.016 | 0.326 ± 0.0097
CC(NCCc1ccc(O)cc1)C(O)c1ccc(O)cc1 (configuration not stated) [Ritodrine hydrochloride] | 0.234 ± 0.0026 | 0.313 ± 0.011 | 0.2537 ± 0.0014 | 0.21 ± 0.032 | 0.176 ± 0.0022 | 0.144 ± 0.0063 | 0.251 ± 0.027 | 0.348 ± 0.055 | 0.179 ± 0.0043 | 0.185 ± 0.01 | 0.56 ± 0.074 | 0.408 ± 0.0081 | 0.36 ± 0.019
CC(C(=O)O)c1ccc2c(c1)[nH]c1ccc(Cl)cc12 (configuration not stated) [Carprofen] | 0.0924 ± 0.0058 | 0.116 ± 0.006 | 0.107 ± 0.0066 | 0.1024 ± 0.001 | 0.0781 ± 0.0038 | 0.111 ± 0.0039 | 0.171 ± 0.015 | 0.168 ± 0.044 | 0.201 ± 0.0073 | 0.215 ± 0.011 | 0.594 ± 0.029 | 0.409 ± 0.0018 | 0.149 ± 0.025
CC(Cc1cccc(C(F)(F)F)c1)NCCOC(=O)c1ccccc1 (configuration not stated) [Benfluorex] | 0.174 ± 0.0053 | 0.15 ± 0.094 | 0.163 ± 0.0039 | 0.209 ± 0.0022 | 0.0479 ± 0.0001 | 0.0634 ± 0.0014 | 0.163 ± 0.014 | 0.153 ± 0.0072 | 0.149 ± 0.0064 | 0.1621 ± 0.00032 | 0.405 ± 0.013 | 0.411 ± 0.01 | 0.0607 ± 0.0052
O=c1oc2ccccc2c(O)c1Cc1c(O)c2ccccc2oc1=O [Dicumarol] | 0.178 ± 0.001 | 0.159 ± 0.0018 | 0.1609 ± 0.0012 | 0.149 ± 0.0042 | 0.0997 ± 0.0013 | 0.126 ± 0.0032 | 0.289 ± 0.049 | 0.262 ± 0.049 | 0.18 ± 0.014 | 0.199 ± 0.046 | 0.191 ± 0.025 | 0.128 ± 0.022 | 0.0655 ± 0.0074
O=C(CCCN1CCC(O)(c2ccc(Cl)cc2)CC1)c1ccc(F)cc1 [Haloperidol] | 0.216 ± 0.0039 | 0.265 ± 0.012 | 0.273 ± 0.0054 | 0.192 ± 0.015 | 0.172 ± 0.0034 | 0.14 ± 0.0019 | 0.395 ± 0.047 | 0.452 ± 0.028 | 0.187 ± 0.0073 | 0.248 ± 0.034 | 0.354 ± 0.006 | 0.4348 ± 0.0041 | 0.239 ± 0.012
O=C(NC(Cc1cc(=O)[nH]c2ccccc12)C(=O)O)c1ccc(Cl)cc1 (configuration not stated) [Rebamipide] | 0.26 ± 0.0077 | 0.314 ± 0.015 | 0.259 ± 0.0053 | 0.211 ± 0.01 | 0.196 ± 0.0026 | 0.146 ± 0.0044 | 0.312 ± 0.035 | 0.435 ± 0.058 | 0.221 ± 0.0038 | 0.244 ± 0.011 | 0.484 ± 0.068 | 0.409 ± 0.012 | 0.368 ± 0.014
CC1=Nc2ccc(Cl)cc2S(=O)(=O)N1 [Diazoxide] | 0.244 ± 0.013 | 0.276 ± 0.018 | 0.271 ± 0.0032 | 0.209 ± 0.04 | 0.189 ± 0.01 | 0.146 ± 0.0083 | 0.369 ± 0.022 | 0.412 ± 0.032 | 0.199 ± 0.0067 | 0.245 ± 0.048 | 0.465 ± 0.041 | 0.4111 ± 0.0032 | 0.365 ± 0.034
COc1ccc(C(Cl)=C(c2ccc(OC)cc2)c2ccc(OC)cc2)cc1 [Chlorotrianisene] | 0.242 ± 0.0055 | 0.306 ± 0.018 | 0.2565 ± 0.0023 | 0.189 ± 0.013 | 0.208 ± 0.013 | 0.168 ± 0.049 | 0.281 ± 0.037 | 0.264 ± 0.019 | 0.232 ± 0.016 | 0.267 ± 0.0015 | 0.469 ± 0.025 | 0.443 ± 0.02 | 0.407 ± 0.019
O=C1CC2(CCCC2)CC(=O)N1CCCCN1CCN(c2ncccn2)CC1 [Buspirone hydrochloride] | 0.2005 ± 0.002 | 0.274 ± 0.0095 | 0.2798 ± 0.0023 | 0.184 ± 0.028 | 0.198 ± 0.011 | 0.134 ± 0.0058 | 0.337 ± 0.021 | 0.439 ± 0.046 | 0.1852 ± 0.0015 | 0.226 ± 0.035 | 0.454 ± 0.019 | 0.411 ± 0.0053 | 0.346 ± 0.011
NCc1ccc(S(N)(=O)=O)cc1 [Mafenide hydrochloride] | 0.248 ± 0.0039 | 0.295 ± 0.021 | 0.259 ± 0.0097 | 0.187 ± 0.015 | 0.177 ± 0.0036 | 0.14 ± 0.0058 | 0.358 ± 0.018 | 0.41 ± 0.044 | 0.199 ± 0.0035 | 0.251 ± 0.032 | 0.418 ± 0.046 | 0.418 ± 0.0068 | 0.373 ± 0.018
